Screening results from PubChem BioAssay.
Only a sample is shown.
aSyn UTR act: Activators via SNCA 5'UTR binding, MLPCN; 7.1% of 300,000 active; alpha-synuclein 5'UTR reporter, activators screen; activity score, % (tested at 7.5 µM), hits read low; in the data active means activity score below about -60%
The depositor's hits bear a star.

SMILES	aSyn UTR act
Cc1ccc2nc(N(CCCN(C)C)C(=O)c3ccc(S(=O)(=O)N4CCc5ccccc5C4)cc3)sc2c1	88
CC(=O)O[C@H]1C(=O)[C@@]2(C)[C@H]([C@H](OC(=O)c3ccccc3)[C@]3(O)C[C@H](OC(=O)[C@H](O)C(NC(=O)c4ccccc4)c4ccccc4)C(C)=C1C3(C)C)[C@]1(OC(C)=O)CO[C@@H]1C[C@@H]2O (some centres undefined)	72
COc1ccc(Nc2oc(COc3ccccc3OC)nc2C#N)cc1	98
Cc1ccc(Oc2cnc3ccccc3n2)cc1	-127*
COc1ccc(-c2csc(Nc3ccccn3)n2)cc1OC	-170*
CC(C)CCN1C(=O)c2cccc3c(N)ccc(c23)C1=O	61
CC(=O)C1C(=O)c2c(cccc2[N+](=O)[O-])C1=Nc1ccccc1C (centres undefined)	-73*
Cc1ccc(C(=O)NC(=S)Nc2cc(-c3nc4ccccc4s3)ccc2C)cc1	-95*
O=c1cc(/C=C/c2ccccc2)oc2ccccc12	-205*
O=c1nc2c(O)cccn2c2c1c(=O)[nH]c1ccccc12	-66*
O=c1c2ccccc2[nH]c(=S)n1CCc1ccccc1	-123*
O=C(Nc1ccc(Cl)cc1F)c1ccccc1Br	-207*
Cn1cc(C(=O)N/N=C/c2cccs2)c2ccccc21	-181*
Fc1ccc(SCCc2ccccn2)cc1	-97*
COc1ccccc1N1CCN(S(=O)(=O)CCNC(=O)c2cc(OC)c(OC)c(OC)c2)CC1	61
Cc1cc(C)c2cc(CN(CCO)C(=O)Nc3ccc(Cl)cc3)c(=O)[nH]c2c1	53
Cc1ccc(Cn2ccc(C3CC3)n2)cc1	-101*
CCOc1ccc2nc(N3CCCC(C(=O)NCCCN4CCCCC4)C3)sc2c1 (centres undefined)	-86*
C/C(=N\NC(=O)CN1CCCCC1)c1cccc([N+](=O)[O-])c1	-93*
CSCC(=O)N1CCc2ccc(NC(=O)c3ccccc3Cl)cc2C1	-117*
C=CCn1c(SCC(=O)Nc2ccc(-c3nc4ccc(C)cc4s3)cc2)nnc1-c1ccncc1	-99*
COc1ccc2nc(C)cc(SCC(=O)N/N=C/c3cccc4ccccc34)c2c1	47
N#Cc1c(NC(=O)c2ccco2)sc2c1CCC2	-133*
Cc1cccc(/C=N/c2sc3c(c2C#N)CCN(Cc2ccccc2)C3)c1O	-74*
C=CCNS(=O)(=O)c1nc(C)c(Cl)c(C)c1C#N	-110*
SMILES	aSyn UTR act
CCC(=O)c1ccc(OCc2ccccc2)c(OC)c1	-85*
O=C(O)c1ccc(N/N=C/c2cc3ccccc3nc2Cl)cc1	-143*
CC1=[N+](CC(=O)c2ccccc2)CCn2cccc21	-110*
O=C(CCCN1C(=O)S/C(=C\C=C\c2ccccc2)C1=O)Nc1ccc(O)cc1	-126*
O=C(CSc1ccc(F)cc1)Nc1ccc(C2SCCS2)cc1	-155*
O=C(NCCCN1CCOCC1)c1cc(-c2cccs2)on1	-152*
CCOn1c(=O)c(-c2cc3ccccc3o2)[n+]([O-])c2ccccc21	-117*
CC(C)c1cc(C(=O)Nc2cccnc2)no1	-85*
Cc1ccc(NCC(=O)N=Nc2c(O)[nH]c3ccc([N+](=O)[O-])cc23)cc1	-172*
O=[N+]([O-])c1ccc(Nc2ccc3ccccc3c2)nc1	-168*
O=C(/C=C/c1ccc(-c2ccccc2)o1)c1ccccc1	-66*
CC(C)c1[nH]nc2c1C(c1ccco1)C(C#N)=C(N)O2 (centres undefined)	-133*
Cc1nn(Cc2ccccc2Cl)c2sc(C(=O)NCCCn3ccnc3)cc12	-105*
CCOC(=O)C1CCCCN1C(=O)CCc1c(C)nc2ncnn2c1C (centres undefined)	61
Cc1cc(-c2ccccc2)nc(N/N=C/c2ccco2)n1	-126*
COc1ccc(/C=N/Nc2cc(C)nc3c(C)cccc23)cc1	-81*
Cc1cc(C)c2sc(NC(=O)c3ccc([N+](=O)[O-])o3)nc2c1	-110*
CCCc1cc2c(cc1NC(=O)c1ccc(C(C)(C)C)cc1)OCO2	-74*
C=CS(=O)(=O)c1ccc(Oc2ccc(S(=O)(=O)C=C)cc2)cc1	-108*
CCOC(=O)c1cc(-c2ccc3c(c2)OCCO3)n[nH]1	-174*
CC(C)(C)c1ccc(-c2nnc(NC(=O)c3ccccc3)s2)cc1	-163*
Nn1c(SCc2cccc(F)c2)nnc1-c1cccnc1	-71*
NC(=O)c1c(/N=C/c2cccnc2)sc2c1CCCC2	-102*
CC(C)OC(=O)c1cc2ccccc2oc1=O	-66*
O=[N+]([O-])c1ccc(O)c(-c2cc(C(F)(F)F)nc(-c3ccccc3)n2)c1	90
SMILES	aSyn UTR act
Cc1nc2oc3ccc(F)cc3c(=O)c2cc1C(=O)O	-75*
Cc1cc(C)c2c(=O)n(-c3ccccc3)[nH]c2n1	-72*
COc1ccc(C(=O)Nc2nnc(SCC(=O)NC3CCCC3)s2)c(OC)c1	58
O=C(/C=C/c1ccco1)Nc1ccc(-c2nc3ccccc3[nH]2)cc1	89
C=C1C(=O)O[C@@H]2C[C@@H](C)[C@@H]3C=CC(=O)[C@@]3(C)[C@@H](OC(C)=O)[C@H]12	95
O=C(Nc1ccc(OCc2ccccc2Cl)cc1)c1cccnc1	90
COc1ccc2oc(=N)c(C(=O)Nc3ccc(F)cc3)cc2c1	-97*
O=[N+]([O-])c1ccccc1N/N=C/c1cccc(O)c1O	-104*
Cc1ccc(NC(=O)c2cnccn2)nc1	-78*
Cc1ccc(-c2ocnc2C(=O)Nc2nc(C)cs2)cc1	-91*
